In all, about 25,000 sequences were measured (“ln(normalized median fluorescence intensity)”: median about 9.3, highest 2% from about 10 on). The sample holds the highest values, similar sequences and a random draw of the others, so the mix is not that of the screen.
Tested on: PF3D7_0420300 AP2 domain 1 (GST-tagged)
Assay: gcPBM binding intensity (ln(normalized median fluorescence intensity)); higher = stronger DNA binding
Method in brief: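 Each value is the highest Masliner-normalised natural-log median intensity across replicate spots of either orientation of a probe. The probes were primer-extended double-stranded 36-bp intergenic genomic sequences on an Agilent 4 × 180k array, alongside negative controls, exposed for 1 h to GST-tagged P. falciparum DNA-binding domains expressed in E. coli. Bound protein was picked up with Alexa488 anti-GST antibody and scanned at 488 nm.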

Sequence | gcPBM binding intensity (ln)
TATATATAGAAACACACACACATATATATATATATA [CACACA_site773] | 9.74
ATGTTGTACAAACACACACACAAAAAAAAAATAAAA [CACACA_site2406] | 9.89
TATATTTAATTATTATGTACTTATAATTTTTGAAAG [XGTACX_site8548] | 8.95
AACATATACACGAACACACACACATATATATATATA [CACACA_site502] | 10.1
ATAAAAAAAGGACACACACACATATATATATATATA [CACACA_site5662] | 9.93
AAAAAAAAAAGACACACACACACACGGAGATATATA [CACACA_site6216] | 10.3
AAAAAGGGTATTATTACACACACGTAAATATTAATA [CACACA_site101] | 9.61
TAATATATGTATTGCACACCTATAACCATTATTTCT [CACACA_site1498] | 9.51
ATACATATATATAGGTGTACATATAATATATATATA [XGTACX_site2228] | 9.35
ATATTTACTCACGTCTTGCACTGAGCAAGCATTATA | 9.02
TTATACTAAATGAACACACACACATATATATATATA [CACACA_site99] | 9.81
TATAAGAGAATATATACACACAAAAATATATACAGT [CACACA_site1668] | 9.89
GGCATGACTATCTGCACACATAAAAATAAGAAATAC [CACACA_site841] | 9.56
GAAAAGAAAAATAAACGTACATAAATATTAACATTA [XGTACX_site8213] | 9.2
TTTTATGAAAAGTATTGTACGTATAATTTATATGTA [XGTACX_site1639] | 9.04
TACTTACCAAAATACACACACACACCCAATATATAA [CACACA_site1871] | 10.1
TATAAGAAAAATAACACACACATAAACATAAATACA [CACACA_site5536] | 9.87
TATGTACACCCATATACACACCTCTATAATATATAT [CACACA_site4563] | 9.67
AATAAGAAAACAAATGCACACCATTTATATAGATTA [CACACA_site8261] | 9.56

Sequence | gcPBM binding intensity (ln)
ATATATATATATATATGTACTCATATTTTATTATTT [XGTACX_site898] | 9
AAAAATATAAACTGCACACACAAAAAAAAAAGAGAA [CACACA_site1367] | 10.1
CAATATAAAAAACACACGCACACAAAAAAAAAAAAA [CACACA_site3521] | 9.79
AAAGGGGAGATATGAACACACAAAAAAAAAATATAT [CACACA_site7378] | 9.58
ATTTTTCTTTTATTAACACACATATAAATAAATACA [CACACA_site2876] | 9.22
TATAATCCATAAGAAGCACACACATATATATATATT [CACACA_site8394] | 9.76
ATGGGTATATTTCCACGTACAAAAAATCCGAATTGC [XGTACX_site1490] | 9.23
AAAAAAAAAAAATATATATATATATATATATATATA [CACACA_negctrl_site1606] | 9.3
TAATTATGCAGACACACACACACACGCAACTAAAAA [CACACA_site7253] | 10.1
AGATATTTATTGAGTGCATGTTATAAAGGGAAAAAA [TGCATGCA_site88] | 9.32
TATATATAGAAACACACACACACATATATATATATT [CACACA_site2539] | 10.1
TATTAATTCATTTTTTTTTTTTTTTTTTTTTTTTTT [CACACA_negctrl_site1215] | 9.13
TGTCATGATACATACACACACATACCCATACCCATA [CACACA_site5211] | 9.88
AGTGTATTAAATTTTGAACACACAAAATAAAACATA [CACACA_site8483] | 9.43
AAAAAAAAAAAGTACACACATACATATAAATATATA [CACACA_site1809] | 9.46
TGAAAGAACCTGATTACACACATAAATTATATATAT [CACACA_site26] | 9.54
TACACAAATATATACATACACACATATATACGCATA [CACACA_site394] | 9.79
TAAAACATAAGAGACACACACACATATATATATATA [CACACA_site3643] | 9.9
AATAAACATAAATACACACACAAAAAAAAAAACATA [CACACA_site4396] | 10.3

Sequence | gcPBM binding intensity (ln)
CATATACTCGGACACACACACACACCGACAAAAAAA [CACACA_site4433] | 10.1
TTTTCAAAATAATATTATATCAAATGCTAAAAAGAA [TGCATGCA_negctrl_site588] | 8.96
AAAACACCCAAACACACACACACATATATATATATA [CACACA_site9119] | 10.1
TTTAAAAGATAAAACACACATACTAATAAAAAACAA [CACACA_site2556] | 9.71
AAAAAAAAAACATACACACACACAAATATTTATATA [CACACA_site437] | 10.1
AAAAAAAAAAAAAACACACACACAAATACAAATGGT [CACACA_site1721] | 10.2
TAAATATATAAATACACACACATACACAAAAAAAAA [CACACA_site5890] | 10.1
ATCAAAAGAAAACACACACACATACAGATATATATA [CACACA_site5974] | 10.2
GGGAAATATTGAAACACACACGAACGCACGTATTTC [CACACA_site6258] | 9.54
TTTTTTTATAAAAATGAACACACACCGATATATATA [CACACA_site9161] | 9.63
AGTGGACTTTTTTTTTTTTTTTTTTTTTTTTTATTA [CACACA_negctrl_site547] | 9.2
ATATTAAAAATATATACACACATATATATAAATATA [CACACA_site2257] | 9.37
CGCGCACCCAGACACACACACACACCCATATATATA [CACACA_site2203] | 10.2
CAGATAGACTTATATGCATGCATTCACATACCAACA [TGCATGCA_site163] | 9.27
GAGAGTAAAACAAATATACACACCATAAAGTTATAA [CACACA_site1686] | 9.49
ATTTTTTGGAAAAGAAGTACAATGGATTTATACGTT [XGTACX_site891] | 9.09
ACATCAAGCGGACACACACACACACCGACAGACACA [CACACA_site4361] | 10.2
TATATATATAAATACACACACACACCGATATATATA [CACACA_site5408] | 10.1

— the supplement of paper PMC11417369
